Consider 20 compounds from PubChem BioAssay.

Molecules are shown by their SMILES. Several values for one entry are separate records, joined by “and”; a condition that tells them apart may be missing. Equal entries are not always repeated. Activity calls are given as the source filed them. How the calls were made is not given here.

Test [1] in a line: kinase inhibitors against Plasmodium liver-stage infection, cell-based, known kinase inhibitor set, luminescence, hepatoma host viability (AID 624392).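 Further: infected cells incubated roughly two days before readout.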 The settings on record: Plasmodium liver stage in hepatoma cells, luciferase luminescence, concentration not given here; liver cell % of control: measured here: host liver cell viability; parasite % of control: stronger effect = lower value.

Test [2] can be described thus: modulators of glucocorticoid suppression of NF-kB, cell-based, luciferase, IL-1B stimulus, dexamethasone (AID 624486).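 On percent of negative control (+Dex): 100% = mean signal of vehicle control wells on the plate.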 The conditions noted are these: NF-kB luciferase reporter, IL-1B + dexamethasone, luminescence; percent of negative control (+Dex): actives lie on both sides, concentration not given here; z-score: measured here: IL-1B alone, no Dex. For orientation: A reporter such as luciferase makes a cellular process visible.

For test [3], the target named is Cellular tumor antigen p53 (Homo sapiens) (UniProt P04637). Briefly: kinase inhibitors altering GFP-p53 stability in HPV16-positive cells, imaging, known kinase inhibitor set, EGFP/DsRed ratio (AID 1053116).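 Further: cells exposed to compounds for 24 h at 37 °C before reading.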 The settings on record: stronger effect = higher value; EGFP object count: measured here: GFP-p53 positive objects count.
Cellular tumor antigen p53 (Homo sapiens), sequence (P04637 whole entry, looked up): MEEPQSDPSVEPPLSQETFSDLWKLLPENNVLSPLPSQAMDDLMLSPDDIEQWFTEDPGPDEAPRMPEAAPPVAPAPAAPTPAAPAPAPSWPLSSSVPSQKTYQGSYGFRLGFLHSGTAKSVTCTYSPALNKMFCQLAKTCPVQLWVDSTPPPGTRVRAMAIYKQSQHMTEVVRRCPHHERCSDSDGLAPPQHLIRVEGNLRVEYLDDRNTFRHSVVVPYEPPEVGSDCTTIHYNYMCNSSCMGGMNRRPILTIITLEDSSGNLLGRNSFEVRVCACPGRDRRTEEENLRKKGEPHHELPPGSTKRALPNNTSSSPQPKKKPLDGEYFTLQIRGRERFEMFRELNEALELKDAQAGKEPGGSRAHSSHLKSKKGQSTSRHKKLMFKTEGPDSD
Test [4] is described as follows: IRF3 reporter activation in THP-1 macrophages, cell-based, PMA-stimulated THP-1, luminescence (AID 1053176). The settings on record: PMA-differentiated THP-1, IRF3 reporter luminescence; stronger effect = higher value.

On to `CSc1c(C2=C(c3cn(C)c4ccccc34)C(=O)NC2=O)c2ccccc2n1C`, for which, in test [1], the liver cell % of control came to 96.3% and the parasite % of control was 78.1% (inactive). Besides, in test [2], the percent of negative control (+Dex) is 110% (inactive) and the z-score came out at 0.45. In test [3], the EGFP object count is 21 and the EGFP/DsRed ratio was 0.217 (inactive). In test [4], the fraction signal is 0.0015 (inactive).
For the compound `CC(O)CNc1cc(-c2[nH]c3cccnc3c2-c2ccc(F)cc2)ccn1` (stereo not given), in test [1], the liver cell % of control was 229% and the parasite % of control was 13.2% (inactive). Also, in test [2], the percent of negative control (+Dex) was 106% (inactive) and the z-score is 0.42. Besides, in test [3], the EGFP object count was found to be 4 and the EGFP/DsRed ratio is 0.042 (inactive). For the same compound, the fraction signal in test [4] is 0.0055 (inactive).
On to `Cc1ccc2c(c1)c(C1=C(c3cn(C)c4ccccc34)C(=O)NC1=O)cn2C`, for which, in test [1], the liver cell % of control was 83% and the parasite % of control is 41.7% (inactive). In addition, in test [2], the percent of negative control (+Dex) was 102% (inactive) and the z-score was -1.36. Further, in test [3], the EGFP object count was 174 and the EGFP/DsRed ratio was 0.907 (active). Further, the fraction signal in test [4] is -0.003 (inactive).
Consider `Cn1c(=O)c(-c2ccccc2Cl)cc2cnc(NC3CCOCC3)nc21`, for which, in test [1], the liver cell % of control came out at 100% and the parasite % of control is 252% (inactive). Also, in test [2], the percent of negative control (+Dex) is 93% (inactive) and the z-score was -0.175. In test [3], the EGFP object count was determined as 1 and the EGFP/DsRed ratio was 0.00654 (inactive). In test [4], the fraction signal was -0.0055 (inactive).
On to `N=C1N=C(N)C(=Cc2ccc3ncccc3c2)S1`, for which, in test [1], the liver cell % of control is 121% and the parasite % of control was 61.8% (inactive). For the same compound, in test [2], the percent of negative control (+Dex) is 98.5% (inactive) and the z-score is 1.46. In addition, in test [3], the EGFP object count amounted to 3.5 and the EGFP/DsRed ratio was 0.171 (inactive). Moreover, the fraction signal in test [4] is 0.006 (inactive).
For the compound `Nc1c(C(=O)c2cccc(C#CCO)c2)cnn1-c1ccc(F)cc1`, in test [1], the liver cell % of control is 100% and the parasite % of control is 58.9% (inactive). In test [2], the percent of negative control (+Dex) was 108% (inactive) and the z-score came out at 1.13. In test [3], the EGFP object count came to 1.5 and the EGFP/DsRed ratio was 0.0236 (inactive). The fraction signal in test [4] was 0.008 (inactive).
On to `Cn1cc(C2=C(c3ccc(N)cc3)C(=O)NC2=O)c2ccccc21`, for which, in test [1], the liver cell % of control is 135% and the parasite % of control was 32.1% (inactive). In test [2], the percent of negative control (+Dex) was 100% (inactive) and the z-score was -0.99. In test [3], the EGFP object count stood at 28.5 and the EGFP/DsRed ratio is 0.493 (inactive). Further, the fraction signal in test [4] is -0.005 (inactive).
`COc1cc[nH]c1C=C1C(=O)Nc2ccc(F)c(C#CC3(O)CCOCC3)c21`: in test [1], the liver cell % of control was 128% and the parasite % of control was 1.61% (active). For the same compound, in test [2], the percent of negative control (+Dex) is 122% (inactive) and the z-score is -1.81. In addition, in test [3], the EGFP object count amounted to 6 and the EGFP/DsRed ratio was 0.109 (inactive). Moreover, the fraction signal in test [4] was -0.0095 (inactive).
In the case of `CNC(C#Cc1c(F)ccc2c1C(=Cc1[nH]ccc1OC)C(=O)N2)CO` (stereo not given), in test [1], the liver cell % of control was 129% and the parasite % of control was 62.7% (inactive). In test [2], the percent of negative control (+Dex) was 144% (active) and the z-score is 1.07. Further, in test [3], the EGFP object count was 51.5 and the EGFP/DsRed ratio is 0.055 (inactive). For the same compound, the fraction signal in test [4] is 0.001 (inactive).
As for `Cn1c(=O)c(Oc2ccc(F)cc2F)cc2cnc(NCCS(C)(=O)=O)nc21`, in test [1], the liver cell % of control amounted to 117% and the parasite % of control is 60.7% (inactive). Besides, in test [2], the percent of negative control (+Dex) was 101% (inactive) and the z-score was 0.95. Also, in test [3], the EGFP object count turned out to be 1 and the EGFP/DsRed ratio is 0.00515 (inactive). For the same compound, the fraction signal in test [4] was 0.0015 (inactive).
For the compound `CN(C)CC1CCn2c(c(C3=C(c4cn(C)c5ccccc45)C(=O)NC3=O)c3ccccc32)C1` (stereo not given), in test [1], the liver cell % of control is 80.7% and 77.1%; the parasite % of control is 27.7% (inactive) and 36.4% (inactive). Also, in test [2], the percent of negative control (+Dex) was 97% (inactive) and 96.5% (inactive); the z-score is -0.715 and -0.17. Besides, in test [3], the EGFP object count is 13.5 and 7.5; the EGFP/DsRed ratio is 0.0249 (inactive) and 0.0159 (inactive). For the same compound, in test [4], the fraction signal was -0.0005 (inactive) and -0.0055 (inactive).
In the case of `Cn1c(=O)c(Oc2ccc(F)cc2F)cc2cnc(NC3CCOC3)nc21` (stereo not given), in test [1], the liver cell % of control was 96.2% and the parasite % of control was 51.2% (inactive). In test [2], the percent of negative control (+Dex) was 104% (inactive) and the z-score turned out to be 0.575. Further, in test [3], the EGFP object count is 4.5 and the EGFP/DsRed ratio is 0.257 (inactive). Also, in test [4], the fraction signal was -0.001 (inactive).
`Cn1c(=O)c(Oc2ccc(F)cc2F)cc2cnc(NC(CO)CO)nc21`: in test [1], the liver cell % of control was 113% and the parasite % of control was 64.2% (inactive). For the same compound, in test [2], the percent of negative control (+Dex) was 108% (inactive) and the z-score turned out to be 0.05. For the same compound, in test [3], the EGFP object count amounted to 2.5 and the EGFP/DsRed ratio was 0.0637 (inactive). The fraction signal in test [4] was 0.0035 (inactive).
With `COc1cccc(C2=C(c3cn(C)c4cc(F)ccc34)C(=O)NC2=O)c1`, in test [1], the liver cell % of control worked out at 128% and the parasite % of control was 31.5% (inactive). In addition, in test [2], the percent of negative control (+Dex) was 114% (inactive) and the z-score was 0.535. Further, in test [3], the EGFP object count was 7 and the EGFP/DsRed ratio is 0.327 (inactive). For the same compound, the fraction signal in test [4] was 0.0095 (inactive).
As to `O=C1Nc2ccc(F)cc2C1=Cc1ccc[nH]1`, in test [1], the liver cell % of control worked out at 55.9% and the parasite % of control was 14% (inactive). Besides, in test [2], the percent of negative control (+Dex) was 136% (active) and the z-score was determined as 4.44. Moreover, in test [3], the EGFP object count was determined as 23 and the EGFP/DsRed ratio is 0.607 (inactive). Further, the fraction signal in test [4] was -0.014 (inactive).
In the case of `N#Cc1cccc(C(=O)c2cnn(-c3ccc(F)cc3)c2N)c1`, in test [1], the liver cell % of control stood at 102% and the parasite % of control is 61.7% (inactive). In test [2], the percent of negative control (+Dex) is 114% (inactive) and the z-score worked out at 2.75. In addition, in test [3], the EGFP object count came out at 4.5 and the EGFP/DsRed ratio is 0.122 (inactive). Further, in test [4], the fraction signal is 0.01 (inactive).
`Cn1cc(C2=C(c3cn(C)c4c([N+](=O)[O-])cccc34)C(=O)NC2=O)c2ccccc21`: in test [1], the liver cell % of control came to 78.7% and the parasite % of control was 22.7% (inactive). In addition, in test [2], the percent of negative control (+Dex) is 102% (inactive) and the z-score is -0.03. For the same compound, in test [3], the EGFP object count turned out to be 18.5 and the EGFP/DsRed ratio is 0.137 (inactive). For the same compound, the fraction signal in test [4] was -0.005 (inactive).
As for `COc1ccc2c(c1)C(c1ccccc1Cl)=Nc1c(n[nH]c1C)N2`, in test [1], the liver cell % of control came to 81.2% and the parasite % of control is 28.8% (inactive). In test [2], the percent of negative control (+Dex) is 92% (inactive) and the z-score was -0.45. In test [3], the EGFP object count came out at 3 and the EGFP/DsRed ratio was 0.0722 (inactive). Further, the fraction signal in test [4] is 0.0035 (inactive).
Turning to `CS(=O)(=O)CCCn1c(=O)c(Oc2ccc(F)cc2F)cc2cnc(NC3CCOCC3)nc21`, in test [1], the liver cell % of control turned out to be 98.7% and the parasite % of control is 51.4% (inactive). Besides, in test [2], the percent of negative control (+Dex) is 101% (inactive) and the z-score was found to be 0.05. In test [3], the EGFP object count was determined as 1 and the EGFP/DsRed ratio was 0.0135 (inactive). Further, the fraction signal in test [4] was -0.009 (inactive).
Take `CC(=O)Nc1ccc2c(C3=C(c4cn(C)c5ccccc45)C(=O)NC3=O)cn(C)c2c1`: in test [1], the liver cell % of control amounted to 83.1% and the parasite % of control was 16.4% (inactive). Further, in test [2], the percent of negative control (+Dex) is 114% (inactive) and the z-score was -1.25. Moreover, in test [3], the EGFP object count came to 61.5 and the EGFP/DsRed ratio is 0.596 (active). The fraction signal in test [4] was -0.009 (inactive).
